“And” between values parts separate entries of the source, which are not always exact repeats. Identical values can stand only once. About 79,000 compounds went through this panel and 15% of them were active in at least one assay; those are over-represented in the sample as a whole. The source made the active and inactive calls. Cut-off read from the data, not from the text of the source: active = growth inhibition above about 70%; inactive = the rest.

The nature of one assay: NCI Yeast Anticancer Drug Screen. Data for the bub3 strain (AID 167). The settings on record: S. cerevisiae bub3 mutant strain, at 50.0 µM, stronger effect = higher value. The method, boiled down: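 Part of a panel of yeast mutants defective in DNA damage repair or cell cycle regulation. Each strain is grown with compound, and inhibition is calculated relative to solvent-treated cultures.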
Consider `O=C([O-])C(F)(F)C(F)(F)F.[C-]#[O+].[C-]#[O+].[C-]#[O+].[C-]#[O+].[C-]#[O+].[Mn]`, for which the growth inhibition is 0.25% (inactive).

As to `CC1CCC(OC(=O)CCl)CC1` (configuration not stated), the growth inhibition was 8.95% (inactive). The same measure, in the same setting: the figure for `CCCCNCCc1cccnc1` is 0.8% (inactive). Still for that read-out and setting: the figure for `COc1cccc(C=C(C#N)C#N)c1OC` is -3.8% (inactive); for `Cc1ccc(O)c(Cl)c1` it is 0.15% (inactive); for `O=CNc1ccc(Cl)cc1C(=O)c1ccccc1` it is 21.6% (inactive). Same read-out and setting: the figure for `CC1(C)OCC(C2NC2C2COC(C)(C)O2)O1` (configuration not stated) is -10.9% (inactive).

A short description of the next assay: NCI Yeast Anticancer Drug Screen. Data for the mlh1 rad18 strain (AID 175). Conditions: S. cerevisiae mlh1 rad18 strain growth inhibition; at 50.0 µM; stronger effect = higher value. The method, boiled down: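 Genetically defined yeast (DNA repair-deficient) exposed to compounds; growth inhibition determined relative to vehicle.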
Consider `N.N.N.N.O=C([O-])C(=O)O.O=C([O-])C(=O)[O-].[Co+3]`, for which the growth inhibition was -11.6% (inactive). Same read-out and setting: in the case of `O=C1NC(=O)C(CC(C(=O)C(=O)Nc2ccccc2Cl)C(=O)c2ccc3ccccc3c2)C(=O)N1` (configuration not stated) it was -3.45% (inactive). On the same count and under the same terms, the figure for `CSCCC([NH-])C(=O)O.CSCCC([NH-])C(=O)O.[Cu+2]` (configuration not stated) is -2.5% (inactive); for `CC(C)=NNC1=NC(CC(C)C)P(=O)(NCCCCNP2(=O)SC(NN=C(C)C)=NC2CC(C)C)S1` (configuration not stated) it is 6.15% (inactive); for `CCCCOS(C)(=O)=O` it is 29.4% (inactive). With `CN(C)NP(c1ccccc1)c1ccccc1`, the growth inhibition was 1.1% (inactive).

As for `NC(CO)Cc1ccccc1` (configuration not stated), the growth inhibition was 2.05% (inactive) and -1.35% (inactive). On the same count and under the same terms, the figure for `O=C(CN1CCCCC1)c1ccc(Br)cc1` is 9.55% (inactive). Take `COc1ccc(N=NC(=O)NC(CC(C)C)C(=O)NCC(=O)O)cc1` (configuration not stated): the growth inhibition is 5.35% (inactive). For `COc1cc(C(=O)O)cc(OC)c1OC`, the growth inhibition was -9.95% (inactive). `CCCCC[N+]1=Cc2cc(O)c(O)cc2CC1`: the growth inhibition was -21.7% (inactive). Regarding `O=C(O)C(=O)Cc1ccc2c(c1)OCO2`, the growth inhibition was 0.5% (inactive). As to `O=C1NCCCCC1Cl` (configuration not stated), the growth inhibition is 14.5% (inactive). Consider `COC(=O)N/N=C(\C)C(CN(C)C)C(c1ccccc1)c1c(O)c2ccccc2oc1=O` (configuration not stated), for which the growth inhibition is 34.1% (inactive).

In the case of `Fc1ccc(C(Cl)(Cl)Cl)cc1`, the growth inhibition was 6.2% (inactive). Consider `C=C[CH2][Sn]([CH3])([CH3])[CH2]C=C`, for which the growth inhibition was 4.75% (inactive).

For `CC(O)C[As](=O)(O)c1ccccc1Cl` (configuration not stated), the growth inhibition was -16.6% (inactive).

As to `NCCCP(c1ccccc1)c1ccccc1`, the growth inhibition is 10.6% (inactive). On the same count and under the same terms, the figure for `O=C(O)c1cc[c]([Hg][S]c2ncnc3nc[nH]c23)cc1` is 98.9% (active); for `Cc1ccc(C(C)(C)C)c(OP(=S)(S)Oc2cc(C)ccc2C(C)(C)C)c1.[Pb]` it is 7.3% (inactive). On the same count and under the same terms, in the case of `CCOS(=O)(=O)OCC` it was 14.2% (inactive); in that of `CCOC(=O)C(C)(C)C(OP(=S)(OCC)OCC)=C(C)C`, 7.15% (inactive).

On to `CCCO[As](=O)(OCCC)OCCC`, for which the growth inhibition was -9.1% (inactive). The same measure, in the same setting: in the case of `O=C(c1ccccc1)C1C(c2ccccc2)N1Cc1ccccc1` (configuration not stated) it was -2.9% (inactive); in that of `C1CSCCO1.[Cu+2].[O-][Cl+3]([O-])([O-])O`, -13.8% (inactive).

For `COc1ccc2[nH]cc(CN(C)C)c2c1`, the growth inhibition was 18.6% (inactive). For `C=CCN1CCC23c4c5ccc(O)c4OC2C(=NN=C2CCC4(O)C6Cc7ccc(O)c8c7C4(CCN6CC=C)C2O8)CCC3(O)C1C5` (configuration not stated), the growth inhibition was 32.2% (inactive).

On to `Cc1cc(Cl)ccc1N`, for which the growth inhibition is 21.4% (inactive).

Take `COc1ccc(C(N)Cc2cc(OC)c(OC)c(OC)c2)cc1` (configuration not stated): the growth inhibition was -8.6% (inactive). For `O=C(Nc1ccc(Cl)cc1C(=O)c1ccccc1)c1ccc(Cl)cc1`, the growth inhibition was 9.55% (inactive). Same read-out and setting: the figure for `[Ni+2].[O-]c1ccc(Cl)cc1C=NCc1ccccn1.[O-]c1ccc(Cl)cc1C=NCc1ccccn1` is 97.5% (active); for `CCCCOCN(COCCCC)C(C)Cc1ccccc1` (configuration not stated) it is -21.8% (inactive). On the same count and under the same terms, the figure for `[C-]#[O+].[C-]#[O+].[C-]#[O+].[Ni].c1ccc([PH+](CC[PH+](c2ccccc2)c2ccccc2)CC[PH+](c2ccccc2)c2ccccc2)cc1` is 46.3% (inactive); for `O=C([O-])C(F)(F)C(F)(F)F.[C-]#[O+].[C-]#[O+].[C-]#[O+].[C-]#[O+].[C-]#[O+].[Mn]` it is -7.25% (inactive). On the same count and under the same terms, in the case of `CC1CCC(OC(=O)CCl)CC1` (configuration not stated) it was -8.75% (inactive). Regarding `CCCCNCCc1cccnc1`, the growth inhibition is 15.9% (inactive). The same measure, in the same setting: in the case of `COc1cccc(C=C(C#N)C#N)c1OC` it was 4.5% (inactive); in that of `Cc1ccc(O)c(Cl)c1`, 38% (inactive). For the compound `O=CNc1ccc(Cl)cc1C(=O)c1ccccc1`, the growth inhibition was 4.4% (inactive). Still for that read-out and setting: the figure for `CC1(C)OCC(C2NC2C2COC(C)(C)O2)O1` (configuration not stated) is 6.5% (inactive).

Source of the values: PubChem BioAssay (NCI).
